BL2 CD40 inh: CD40 pathway inhibition in BL2 cells. BL2 NF-kB luciferase reporter, CD40L-induced, 4 h. inhibition, % at 10 µM. actives 0.94% (n = 83,000);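 active means mean inhibition of at least 50% with a set share of replicates also reaching that level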
Of the large screens only hits and unclear results are named; the others gave an inactive call; ! = not active in a repeat; [ ] = dose if it differs, or a comment. The full list was thinned out, with hits kept by preference.

Cc1noc(C)c1NC(=O)N(C)C[C@@H]1OCCCC[C@@H](C)Oc2ccc(NC(=O)Nc3ccc(C(F)(F)F)cc3)cc2C(=O)N([C@H](C)CO)C[C@H]1C	BL2 CD40 inh 60.1[25 µM]
COc1cccc(S(=O)(=O)Nc2ccc3c(c2)[C@H]2C[C@@H](CC(=O)NCc4ccccc4F)O[C@@H](CO)[C@H]2O3)c1	none
COc1cccc(NC(=O)N2[C@@H]3CNC[C@H]2C3c2ccc(/C=C/c3ccccc3)cc2)c1 (stereo partly specified)	BL2 CD40 inh 60!
COc1ccc(S(=O)(=O)N2CC[C@H]3[C@H](CO)Nc4ccc(Br)cc4[C@H]32)cc1	none
COC(=O)C1C(C(=O)OC)C1(c1ccccc1)c1ccccc1 (stereo unspecified)	none
N#Cc1cccc(-c2ccc([C@@H]3[C@@H](CO)N4CCCCN(C(=O)Nc5cccc(F)c5)C[C@H]34)cc2)c1	none
COCC(=O)Nc1ccc2c(c1)[C@H]1C[C@H](CC(=O)N3CCOCC3)O[C@H](CO)[C@H]1O2	none
N#C[C@@H]1[C@@H](c2ccccc2)[C@@H](CO)N1C(=O)c1cccnc1	none
COc1ccc(S(=O)(=O)N(C)C[C@H]2Oc3ccc(NC(=O)Nc4ccc(C(F)(F)F)cc4)cc3C(=O)N([C@H](C)CO)C[C@@H]2C)cc1	none
O=C(c1cc2ccccc2s1)N1CCOCC1	none
CCCNC(=O)N1[C@H](C#N)[C@@H](c2ccc(-c3ccccc3F)cc2)[C@@H]1CO	none
Cc1ccc(Nc2ncccc2C(=O)O)cc1C	none
CCc1cnc(N2[C@H](C#N)[C@@H](c3ccc(C#Cc4ccccc4F)cc3)[C@H]2CO)s1	none
Cc1ccc2ncccc2c1[N+](=O)[O-]	none
Cc1ccc(OC(=O)N(C)C[C@@H]2OCc3cn(nn3)CCCC(=O)N([C@H](C)CO)C[C@@H]2C)cc1	none
COCC(=O)N1[C@H](C#N)[C@H](c2ccccc2-c2cccc(OC)c2)[C@@H]1CO	none
C[C@H]1CN([C@@H](C)CO)C(=O)c2c(c3ccccc3n2C)-c2ccccc2CO[C@H]1CN(C)S(=O)(=O)c1ccccc1	none
O=C(c1ccc(-c2nc3ccccc3s2)s1)N1CCOCC1	BL2 CD40 inh 88.1
CCOC(=O)c1c(SCCN2CCCC2)n(-c2ccccc2)c(=S)n(-c2ccccc2)c1=O	BL2 CD40 inh 51.3
C/C=C/c1ccc([C@H]2[C@@H](CO)N3C(=O)CN(C(=O)Nc4cccc(OC)c4)C[C@@H]23)cc1	none
C/C(=C/c1ccc(C(=O)O)cc1)c1ccc2c(c1)C(C)(C)CCC2(C)C	none
COc1ccccc1NC(=O)Nc1ccc2c(c1)OCCO2	none
CCN1C(=O)C(CC(=O)Nc2ccc(F)cc2)N(Cc2ccc3c(c2)OCO3)C1=S (stereo unspecified)	none
c1ccc(-c2noc(-c3ccncc3)n2)nc1	none
Brc1cn2ccnc2c(N2CCOCC2)n1	none
CN(C)C(=O)c1ccc(-c2ccccc2[C@@H]2[C@@H](CO)N(C(=O)C3CCCCC3)[C@H]2C#N)cc1	none
COc1ccc(S(=O)(=O)Nc2ccc3c(c2)C(=O)N([C@H](C)CO)C[C@H](C)[C@H](CN(C)Cc2ccc(C(F)(F)F)cc2)OCCCC[C@@H](C)O3)cc1	none
CC(=NNC(=O)c1ccncc1)c1ccccc1O	none
CN(C)C(=O)[C@@H]1[C@@H](CO)[C@@H]2Cn3c(cccc3=O)[C@@H]2N1C(=O)C1CCCC1	none
C[C@H](CO)N1C[C@H](C)[C@@H](CN(C)C(=O)CN(C)C)Oc2cc(C#CC3CC3)ccc2S1(=O)=O	none
COc1ccc(S(=O)(=O)Nc2ccc3c(c2)C(=O)N([C@H](C)CO)C[C@@H](C)[C@H](CN(C)Cc2ccc(C(F)(F)F)cc2)OCCCC[C@@H](C)O3)cc1	BL2 CD40 inh 50.2[25 µM]
c1ccc(-c2noc(-c3ccc4ccccc4c3)n2)nc1	BL2 CD40 inh 105
O=C(C[C@H]1C[C@H]2c3cc(NC(=O)Cc4ccncc4)ccc3O[C@H]2[C@@H](CO)O1)NCc1ccc(-c2ccccc2)cc1	none
O=CNc1cc(-c2ccccc2)cn2c(-c3ccc(F)c(Cl)c3)cnc12	none
CN1C(=O)c2cc(NC(=O)Cc3cccs3)ccc2OC[C@@H]2O[C@@H](CC(=O)NCC3CC3)CC[C@H]21	none
N#C[C@H]1[C@H](c2ccccc2-c2ccc(F)cc2)[C@H](CO)N1c1ncc(-c2ccccc2)s1	none
CC(C)C#Cc1ccc([C@@H]2[C@H](C#N)N(C(=O)C3CC3)[C@H]2CO)cc1	none
O=C1CNC[C@H]2[C@H](c3ccc(C4=CCCC4)cc3)[C@@H](CO)N12	none
COc1ccc(C=C(C(C)=O)C(=O)c2ccccc2)cc1	none
CN(C)C(=O)c1ccc(-c2ccc([C@H]3[C@H](CO)N4C(=O)CN(C(=O)CC5CC5)C[C@@H]34)cc2)cc1	none
c1ccc2sc(-c3ccc4c(c3)OCO4)nc2c1	BL2 CD40 inh 53.4
COc1ccc([C@@H]2C/C=C\C[C@H](c3ccc(F)cc3)NC(=O)CCC(=O)N2)c(OC)c1	none
Fc1ccc(NC2=NCCCCC2)cc1	none
CCOC(=O)c1c(-c2ccc(C)o2)csc1NC(=O)CN1CCN(CC)CC1	none
C(=Cc1cnc2ccccc2n1)c1ccc2c(c1)OCO2	BL2 CD40 inh 97.5
CCCN1C[C@@H](C)[C@@H](OC)CN(C)C(=O)c2cc(NC(=O)NC3CCCC3)ccc2OC[C@H]1C	none
CCCNC(=O)NC[C@H]1[C@H](c2ccc(C3=CCCC3)cc2)[C@H](CO)N1C(=O)CC	none
O=[N+]([O-])c1ccc(C=CC=Cc2ccccc2)cc1	none
COc1ccc(/C=C\c2nc(=O)c3ccccc3o2)cc1	BL2 CD40 inh 46.2
Cc1ccc(NC(=O)N2CCC(c3nc4c(nnn4Cc4cccc(Cl)c4)c(=O)[nH]3)CC2)cc1	none
COC(=O)[C@@H]1[C@@H](CO)[C@@H]2Cn3c(ccc(-c4ccccc4F)c3=O)[C@@H]2N1C(=O)CC1CC1	none
Cc1noc(C)c1NC(=O)N1C[C@@H](O)COC[C@@H]2O[C@@H](CC(=O)N[C@@H]3CCN(Cc4ccccc4)C3)CC[C@H]21	none
Cc1cnc(NC(=O)COc2ccc3c(c2)CCC3)s1	none
CCOc1ccc(CCNC(=O)C2CC(=O)N(Cc3ccc(C)cc3)C2)cc1OCC (stereo unspecified)	none
N#Cc1cccc(-c2ccc([C@@H]3[C@H](CO)N4CCCCN(C(=O)Nc5cccc(F)c5)C[C@@H]34)cc2)c1	BL2 CD40 inh 92[25 µM]
Cc1ccc(C(=O)Nc2nc3ccccc3n2CCN2CCCC2)cc1	none
CCN(CC(=O)Nc1c(F)cccc1F)C(=O)/C=C/c1ccc(C)o1	BL2 CD40 inh 84.0
O=C(Nc1cccc(C(F)(F)F)c1)OCc1ccncc1	none
CC(C)C#Cc1ccc([C@H]2[C@@H](CO)N3C(=O)CN(C(=O)NC4CCCCC4)C[C@@H]23)cc1	none
CC(C)NC(=O)Nc1cccc2c1O[C@H](CN(C)C(=O)NC(C)C)[C@@H](C)CN(C)C2=O	none
C[C@@H]1CN([C@H](C)CO)C(=O)Cc2cc(NC(=O)Nc3ccc(C(F)(F)F)cc3)ccc2O[C@@H]1CN(C)CC1CCCCC1	none
COc1ccc(C2C(=O)c3ccccc3C2=O)cc1	none
COc1cccc(CNC(=O)C[C@@H]2CC[C@H]3[C@H](COc4ccc(NS(=O)(=O)c5ccccc5F)cc4C(=O)N3C)O2)c1	none
c1ccc(-c2nccc(-c3ccc4c(c3)OCO4)n2)cc1	none

Bioassay records deposited in PubChem BioAssay by Broad Institute.
